Screening data (PubChem BioAssay)
PAFAH1B2 inh: PAFAH1B2 (human) inhibition; AID 492953; 1.2% of 340,000 active; recombinant PAFAH1B2, FP-rhodamine activity probe, fluorescence polarization; inhibition, % at 3.39 µM; P68402;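 active = inhibition above the mean of all tested compounds plus 3 SD, cut at about 24% in these data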;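 also: 0% = enzyme with DMSO and 100% = wells lacking PAFAH1B2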
Target sequence (P68402 whole entry, looked up): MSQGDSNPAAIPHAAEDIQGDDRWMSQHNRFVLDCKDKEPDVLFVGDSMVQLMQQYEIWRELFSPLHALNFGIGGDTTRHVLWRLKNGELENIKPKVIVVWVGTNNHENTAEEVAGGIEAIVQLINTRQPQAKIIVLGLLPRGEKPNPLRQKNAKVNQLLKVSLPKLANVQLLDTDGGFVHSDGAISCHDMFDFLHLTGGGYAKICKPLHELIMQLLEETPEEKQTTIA
CTSL1 counter: blocks F. hepatica cathepsin L1 in PFM18AAP counter-screen | AID 1906 | recombinant F. hepatica cathepsin L1, Z-Leu-Arg-MCA fluorescence | 0.49% of 300,000 active | inhibition, % at 5.96 µM;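 active = inhibition above the mean of all tested compounds plus 3 SD, set per screening campaign, cut at about 17% in these data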;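 also: 0% = plate median of test compound wells and 100% = 1 µM Z-Phe-Ala-diazomethylketone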
pPAFAH inh: pPAFAH (human) enzyme inhibition | Q13093 | recombinant pPAFAH, FP-rhodamine probe fluorescence polarization | inhibition, % at 3.39 µM | 1.5% of 330,000 active | AID 463082;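 active = inhibition above the mean inhibition across the screen plus 3 SD, cut at about 25% in these data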;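 also: inhibitors block binding of the rhodamine activity-based probe so polarization drops; 0% = enzyme with DMSO and 100% = wells lacking pPAFAH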
PAFAH2 FP inh: inhibitors of human PAFAH2; Q99487; recombinant PAFAH2, FP-rhodamine activity probe, fluorescence polarization; inhibition, % at 3.39 µM; 0.99% of 340,000 active;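 active = inhibition above the mean over all tested compounds plus 3 SD, cut at about 30% in these data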;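 also: inhibitors block probe labeling of enzyme so polarization drops; 0% = enzyme with DMSO and 100% = wells lacking PAFAH2 protein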
PAFAH1B3 FP inh: blocks human PAF acetylhydrolase 1B catalytic subunit 3; Q15102; recombinant PAFAH1B3, FP-rhodamine probe, fluorescence polarization; inhibition, % at 3.39 µM; 0.28% of 340,000 active; AID 492972;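 active = inhibition above the screen-wide average of all tested compounds plus 3 SD, cut at about 25% in these data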;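 also: 0% = enzyme with DMSO only and 100% = wells lacking PAFAH1B3 protein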
Target sequence (Q15102 whole entry, looked up): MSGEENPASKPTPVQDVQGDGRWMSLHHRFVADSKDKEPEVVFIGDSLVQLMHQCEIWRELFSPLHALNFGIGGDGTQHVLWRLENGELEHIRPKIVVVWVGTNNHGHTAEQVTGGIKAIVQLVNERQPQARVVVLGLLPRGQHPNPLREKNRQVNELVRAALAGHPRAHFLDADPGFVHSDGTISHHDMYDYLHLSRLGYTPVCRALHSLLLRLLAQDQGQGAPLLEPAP
PP5 primary: inhibitors of human protein phosphatase 5 (PP5); AID 1987; P53041; inhibition, % at 6.7 µM; 0.18% of 320,000 active; purified PP5c, OMFP substrate fluorescence;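 active = inhibition above the campaign's mean inhibition across all tested compounds plus 3 SD, cut at about 9.5% in these data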;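 also: 0% = DMSO only and 100% = 100 µM cantharidin control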
PAFAH2 FP conf: confirmation of human PAFAH2 inhibitors. shares compounds with PAFAH2 FP inh. recombinant PAFAH2, FP-rhodamine activity probe, fluorescence polarization. inhibition, % at 3.39 µM. 65% of 2,300 active;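 active = mean inhibition over three repeats above a set limit taken from the earlier primary screen, cut at about 30% in these data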;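 also: inhibitor blocks binding of rhodamine activity probe so polarization falls; 0% = enzyme with DMSO and 100% = wells lacking PAFAH2 protein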
* marks the source's active call; other numbers are inactive results; nt = no result shown. An excerpt weighted towards active compounds, which were near 3% of everything screened.

SMILES	PAFAH1B2 inh	CTSL1 counter	pPAFAH inh	PAFAH2 FP inh	PAFAH1B3 FP inh	PP5 primary	PAFAH2 FP conf
Cc1ccc(C(=O)OCC(=O)Nc2sccc2C(N)=O)cc1NC(=O)c1ccco1	-1	-2	1	16	-1	2	nt
Cc1ccn(C(=O)c2ccc(NC(=O)CC(C)C)cc2)n1	-1	-3	-1	62*	2	4	56*
Cc1cc(C(=O)OCC(=O)NC2CCC(C)CC2)c(C)o1 (configuration not stated)	4	nt	2	71*	4	2	69*
COc1ccc(/C=C/C(=O)OCC(=O)NCC2CCCO2)cc1 (configuration not stated)	4	-2	4	37*	7	3	30*
CNC(=S)Nc1ccc(N2CCCC2)c(S(=O)(=O)Nc2ccc(OC)cc2)c1	4	nt	7	1	5	nt	nt
O=C1c2cccnc2C(=O)N1Cc1ccc(S(=O)(=O)N2CCOc3ccccc32)cc1	3	0	1	13	2	2	nt
Cc1ccc(S(=O)(=O)ON2C(=O)c3cccc4cccc(c34)C2=O)cc1	3	0	3	30*	17	2	26
Cc1ccc(C(=O)OCC(=O)c2ccc[nH]2)s1	5	8	11	35*	6	0	31*
CC1CCCCC1NC(=O)COC(=O)c1ccc2ncsc2c1 (configuration not stated)	7	nt	-3	84*	11	2	78*
CCc1cc(=O)oc2cc3occ(-c4ccc(OC)c(F)c4)c3cc12	-11	-1	-3	-12	-27	3	nt
Cc1ccccc1S(=O)(=O)/N=C(/Nc1nc2ccccc2s1)c1ccccc1	-1	nt	2	36*	4	nt	30*
CN(C)S(=O)(=O)c1cccc(C(=O)OCC(=O)Nc2ccc3c(c2)OCCO3)c1	2	nt	11	41*	-2	1	40*
O=C(NCc1ccc2c(c1)OCO2)c1ccc(COc2cc(Cl)ccc2Cl)o1	-5	-1	2	-7	-4	6	nt
Cc1cccc(NC(=O)COC(=O)c2n[nH]c3ccccc23)c1C	-1	nt	-5	59*	4	3	46*
Cc1ccc(S(=O)(=O)N2CCOCC2)cc1NC(=O)COC(=O)c1ccc2c(c1)OCCO2	2	4	12	70*	-7	1	59*
COC1=C(Nc2ccc(C)cc2)C(=O)c2ccccc2C1=O	10	-6	4	13	6	8	nt
Cc1ccccc1-c1nnc(SCC(=O)Nc2cccnc2Cl)o1	5	nt	2	3	4	nt	nt
Cc1ccc(S(=O)(=O)Nc2c(O)c3ccccc3oc2=O)cc1C	11	2	3	43*	4	0	25
O=C(COC(=O)/C=C/c1ccco1)Nc1ncc(Cl)cc1Cl	2	-6	11	47*	6	-1	27
Cc1cc(=O)[nH]c(SCc2cccc3ccccc23)n1	4	0	0	35*	8	1	25
Cc1ccccc1C#N	0	nt	-3	3	5	2	nt
O=C1NC(c2ccc(Cl)c([N+](=O)[O-])c2)Nc2ccccc21 (configuration not stated)	3	1	-4	11	14	-1	nt
CC(C)(C)NC(=O)c1ccccc1NC(=O)c1ccc2c(c1)OCO2	0	2	2	3	6	1	nt
Cc1ccc(NC(=O)COC(=O)c2cccc(C)c2[N+](=O)[O-])cc1S(=O)(=O)N1CCCCC1	-18	nt	-10	26	-14	nt	nt
CCOc1ccccc1NC(=O)COC(=O)c1cnc(C)cn1	2	nt	-2	-1	5	-2	nt
SMILES	PAFAH1B2 inh	CTSL1 counter	pPAFAH inh	PAFAH2 FP inh	PAFAH1B3 FP inh	PP5 primary	PAFAH2 FP conf
O=C(CSc1nc(=O)n2ccccc2n1)N1CCN(c2ccccc2)CC1	-6	1	8	-4	-3	3	nt
CCOc1ccc(C(=O)OCn2nnc3ccccc3c2=O)cc1OC	1	4	1	63*	9	2	52*
O=C1C(F)=CC(COC(c2ccccc2)(c2ccccc2)c2ccccc2)OC1n1cc(F)c(=O)[nH]c1=O (configuration not stated)	4	nt	nt	3	-4	nt	nt
COc1cc(/C=C2\C(=O)ON=C2c2ccccc2)cc(Cl)c1O	0	-3	2	33*	-8	-4	47*
Fc1cccc(-c2csc(-c3ccno3)n2)c1	2	-4	4	-1	-2	2	nt
CC1Cc2ccccc2N1S(=O)(=O)c1cccc(C(=O)OCC(=O)NCc2ccco2)c1 (configuration not stated)	10	8	18	33*	4	3	22
CCN(Cc1nc2ccccc2c(=O)[nH]1)C(=O)c1cccc(S(=O)(=O)N2CCc3ccccc32)c1	4	nt	-1	5	-6	1	nt
COCCN(CC1CCCN(C2Cc3ccccc3C2)C1)C(=O)c1cccc(C)c1 (configuration not stated)	2	1	5	32*	-3	-2	19
COc1cc(/C=C/C(=O)OCC(=O)NC(C)c2ccccc2)cc(OC)c1OC (configuration not stated)	3	nt	5	31*	8	nt	14
Cc1ccc(NC(=O)CSc2nc(=O)n(Cc3ccncc3)c3c2CCC3)c(C)c1	-7	-1	11	3	4	0	nt
O=C(/C=C\N1CCOCC1)c1ccc(Br)cc1	2	4	9	-6	12	0	nt
O=C(NCC1CCCN(Cc2cccc(F)c2)C1)c1cccc2ccccc12 (configuration not stated)	-1	5	3	-8	2	5	nt
O=C(COC(=O)c1ccc2c(c1)OCO2)NCc1ccc(Cl)cc1	10	-1	3	44*	4	-1	40*
O=C(CCN1C(=O)/C(=C/C=C/c2ccccc2)SC1=S)Nc1nccs1	-5	1	8	-1	-9	1	nt
Cc1cc(C(=O)OCC(=O)NCc2ccccc2Cl)c(C)o1	2	-2	2	51*	0	-2	50*
CCN(Cc1nc2cc(Cl)ccc2c(=O)[nH]1)C(=O)CN1C(=O)NC2(CCCCC2C)C1=O (configuration not stated)	1	nt	nt	-1	3	nt	nt
